From PubChem BioAssay
PAFAH1B2 FP inh – inhibitors of human PAFAH1B2; recombinant PAFAH1B2, FP-rhodamine activity probe, fluorescence polarization; inhibition, % at 3.39 µM; 340,000 tested, 1.2% active;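 active means inhibition above the mean of all tested compounds plus 3 SD, cut at about 24% in these data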;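 further: 0% = enzyme with DMSO and 100% = wells lacking PAFAH1B2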
Target sequence (P68402 whole entry, looked up): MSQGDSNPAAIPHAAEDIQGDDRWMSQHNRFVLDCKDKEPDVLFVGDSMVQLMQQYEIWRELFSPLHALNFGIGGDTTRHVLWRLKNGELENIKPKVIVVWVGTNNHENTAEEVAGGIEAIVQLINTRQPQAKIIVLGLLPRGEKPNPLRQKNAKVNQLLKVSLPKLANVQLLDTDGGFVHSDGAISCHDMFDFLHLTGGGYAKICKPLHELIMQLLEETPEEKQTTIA
EBNA-1 inh – blocks EBNA-1 binding to DNA; EBNA-1 DNA binding, fluorescence polarization; inhibition, % at 14.8 µM; 300,000 tested, 0.34% active; AID 1950; in the data active means inhibition above about 28%
PAFAH1B3 inh – PAFAH1B3 (human) inhibition | recombinant PAFAH1B3, FP-rhodamine probe, fluorescence polarization | inhibition, % at 3.39 µM | 340,000 tested, 0.28% active | Q15102;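 active means inhibition above the screen-wide average of all tested compounds plus 3 SD, cut at about 25% in these data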;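 further: 0% = enzyme with DMSO only and 100% = wells lacking PAFAH1B3 protein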
Target sequence (Q15102 whole entry, looked up): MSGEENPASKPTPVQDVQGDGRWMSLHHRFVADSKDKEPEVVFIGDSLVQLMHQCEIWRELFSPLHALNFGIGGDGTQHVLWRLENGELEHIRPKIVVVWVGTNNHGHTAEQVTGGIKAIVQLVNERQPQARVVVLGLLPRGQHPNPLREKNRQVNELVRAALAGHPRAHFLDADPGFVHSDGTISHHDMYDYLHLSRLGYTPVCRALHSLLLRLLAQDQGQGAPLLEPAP
ZTA DNA inh – counter-screen for EBNA-1 inhibitors: inhibitors of Epstein-Barr virus ZTA; ZTA-DNA binding, fluorescence polarization; inhibition, % at 11 µM; 320,000 tested, 0.15% active; AID 2234; in the data active means inhibition above about 33%
Target sequence (P03206 whole entry, looked up): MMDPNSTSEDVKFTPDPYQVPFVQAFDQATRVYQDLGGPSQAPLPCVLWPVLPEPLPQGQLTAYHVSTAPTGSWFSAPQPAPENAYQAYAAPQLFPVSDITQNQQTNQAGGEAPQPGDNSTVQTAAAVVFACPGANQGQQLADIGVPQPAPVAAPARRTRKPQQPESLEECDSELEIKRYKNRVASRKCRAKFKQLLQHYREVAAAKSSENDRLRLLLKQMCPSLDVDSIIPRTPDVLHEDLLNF
rCAG RNA binder – binds r(CAG) RNA repeats; AID 651821; r(CAG) RNA repeat, TO-PRO-1 dye displacement fluorescence; 370,000 tested, 1.3% active; inhibition, % at 3 µM;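 active means inhibition above the plate cutoff, the mean of all test compounds on that plate plus 3 SD, cut at about 35% in these data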;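 further: 0% = DMSO alone and 100% = 100 µM mitoxantrone as full dye displacement; higher means more dye released from RNA so lower well fluorescence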
PAFAH2 inh – PAFAH2 (human) inhibition; Q99487; recombinant PAFAH2, FP-rhodamine activity probe, fluorescence polarization; inhibition, % at 3.39 µM; 340,000 tested, 0.99% active;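 active means inhibition above the mean over all tested compounds plus 3 SD, cut at about 30% in these data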;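 further: inhibitors block probe labeling of enzyme so polarization drops; 0% = enzyme with DMSO and 100% = wells lacking PAFAH2 protein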
rCAG bind conf – r(CAG) RNA repeat binding, confirmation. 4,300 tested, 70% active. AID 652065. inhibition, % at 3 µM. shares compounds with rCAG RNA binder. TO-PRO-1 dye displacement fluorescence;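 active means inhibition above a per-plate cutoff, the mean inhibition of sample wells plus 3 SD, cut at about 35% in these data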;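 further: loss of TO-PRO-1 fluorescence as compound displaces dye from 1x1 AA loop RNA; 0% = DMSO only wells and 100% = 100 µM mitoxantrone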
DNA CAG counter – DNA CAG dye complex inhibition counter-screen | shares compounds with rCAG RNA binder | d(CAG) DNA oligo TO-PRO-1 dye displacement, fluorescence | inhibition, % at 3 µM | 4,300 tested, 94% active | AID 652068;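 active means inhibition above its plate's cutoff, the mean test-well inhibition plus 3 SD, cut at about 4.8% in these data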;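 further: 0% = DNA dye mix with DMSO and 100% = 100 µM mitoxantrone; hits displace the dye from DNA and so lower well fluorescence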
dCAG dye DR – counter-screen for rCAG binders: inhibitors of DNA CAG TO-PRO-1 complex. DNA CAG/GTC duplex TO-PRO-1 dye displacement fluorescence. AID 686960. 250 tested, 20% active. IC50, µM. shares compounds with rCAG RNA binder; in the data active means IC50 below about 10 µM
The depositor's hits bear a star; i = inactive; / = not tested or not shown. Hits are enriched below; roughly 2.9% of the tested compounds scored in any of these assays.

SMILES | PAFAH1B2 FP inh | EBNA-1 inh | PAFAH1B3 inh | ZTA DNA inh | rCAG RNA binder | PAFAH2 inh | rCAG bind conf | DNA CAG counter | others
Cc1ccc(/C=N/NC(=O)c2ccncc2)cc1 | 3 | -6 | -4 | -4 | -2 | -2 | / | /
CCOc1ccc(-n2c(=S)sc3c(=O)n(-c4ccccc4)c(SCC(=O)O)nc32)cc1 | -1 | 13 | 2 | 23 | 39* | 8 | 26 | 5.7*
C#CCNC(=O)C[C@H]1C(=O)N(CC=C)C2=CCCC[C@@]21C(=O)OCC | / | / | / | / | 3 | / | / | /
C/C(=N/NC(=O)c1sc(NS(=O)(=O)c2ccccc2)nc1C)c1sc(N)nc1C | 9 | 3 | 14 | 5 | 79* | 11 | 10 | 3
Nc1nc2c(ncn2[C@@H]2O[C@H](C(=O)NC3CCCCC3)[C@@H](O)[C@H]2O)c(=O)[nH]1 | / | / | / | / | 1 | / | / | /
COCCNC(=O)Cc1c(C)c2c(cc(C)c3c(C)coc32)oc1=O | 4 | -1 | 4 | -12 | 5 | 4 | / | /
Nc1c(Br)cc(Br)c2c1C(=O)c1c(cccc1S(=O)(=O)O)C2=O | 16 | / | 16 | / | 43* | 9 | 48* | 13*
Cc1cc(N2CCN(CC(C)(C)O)C[C@H]2C)ccc1N1CCN(CC(C)(C)O)[C@@H](C)C1 | / | / | / | / | 2 | / | / | /
Cc1cc(NS(=O)(=O)c2ccc(NC(=O)COc3ccccc3C(C)(C)C)cc2)no1 | 3 | 13 | 0 | 12 | 72* | 0 | 58* | 25*
Cc1ccccc1CNC(=S)OC1CCC12CCC(c1ccccc1)CC2 (stereo not drawn) | / | / | / | / | 4 | / | / | /
O=C(O)/C(=C\c1cn(-c2ccccc2)nc1-c1cccnc1)NC(=O)c1ccccc1 | 4 | 5 | 6 | 7 | 2 | -7 | / | /
CN(C)c1ncc(C2=C(Cl)C(=O)C(N3CCCC3)=C(Cl)C2=O)s1 | 9 | 1 | 27* | 11 | 65* | 29 | 55* | 24* | dCAG dye DR=i
Cc1ccc(NC(=O)CC2S/C(=N/N=C/c3c[nH]c4ccccc34)NC2=O)cc1 (stereo not drawn) | 1 | 7 | 7 | 12 | 47* | 3 | 64* | 23*
CCN1CCCCC(NC(=O)c2ccc(F)cc2)C1=O (stereo not drawn) | / | / | / | / | 1 | / | / | /
COc1ccccc1NC(=O)CN1C(=O)CC(C)S(=O)(=O)c2ccccc21 (stereo not drawn) | 2 | 11 | 1 | 9 | 1 | 16 | / | /
COc1ccc(-c2cc(=O)oc3c(C)c(OCC(=O)N[C@@H](Cc4ccc(O)cc4)C(=O)O)ccc23)cc1 | -1 | 14 | 14 | 14 | 47* | -3 | 46* | 13*
C[C@@H]1COc2cc(Br)ccc2S(=O)(=O)N1Cc1cn(Cc2ccccc2)nn1 | / | / | / | / | 3 | / | / | /
O=C(O)COc1ccccc1/C=N/NC(=O)c1cc(-c2ccc(F)cc2)nc2ccccc12 | -3 | 7 | 2 | 6 | 55* | 7 | 43* | 12*
O=S(=O)(Nc1cccc(-n2cnnn2)c1)c1cc(Br)ccc1Br | 13 | -1 | 9 | -5 | 36* | 1 | 21 | 4.9*
CCOC(=O)Cc1cc(=O)n2[nH]c(-c3ccccc3)c(-c3ccccc3)c2n1 | -5 | -2 | -18 | 1 | 40* | -4 | 43* | 15*
Cc1noc(NS(=O)(=O)c2ccc(NC(=O)c3oc4ccc(Cl)cc4c3C)cc2)c1C | 3 | 2 | -1 | -4 | 88* | 10 | 85* | 48*
COC(=O)[C@]12C[C@H](CC(=O)NCc3cccc4ccccc34)C(=O)N(Cc3ccc(Cl)cc3Cl)C1=C[C@H](C(C)(C)C)O[C@@H]2C | / | / | / | / | 6 | / | / | /
Clc1ccc(OCc2cc(-c3ccccc3)no2)c(Cl)c1 | 2 | 9 | 0 | 14 | 2 | -4 | / | /
O=C(COc1ncnc2c(Cl)cc(Cl)cc12)Nc1cc([N+](=O)[O-])ccc1Cl | -2 | -2 | 5 | -2 | 68* | -17 | 14 | 9.4*
Cc1ccc(-n2c(SCC(=O)Nc3ccc(Cl)cc3)nc(O)cc2=O)cc1 | 0 | 8 | 0 | 20 | 37* | 2 | 25 | 10*
SMILES | PAFAH1B2 FP inh | EBNA-1 inh | PAFAH1B3 inh | ZTA DNA inh | rCAG RNA binder | PAFAH2 inh | rCAG bind conf | DNA CAG counter | others
Cc1ccc(Cl)cc1N1CCN(C(=O)Cc2c(C(=O)O)[nH]c3ccccc23)CC1 | -1 | -1 | 8 | -3 | 51* | 0 | 48* | 14*
COC(=O)[C@]12C[C@H](CC(=O)N3CCOCC3)C(=O)N(Cc3cccc4ccccc34)C1=C[C@H](C(C)(C)C)O[C@@H]2C | / | / | / | / | 3 | / | / | /
CCSc1nnc(NC(=O)Nc2cccc(C)c2)s1 | -2 | 4 | 3 | -2 | 56* | -2 | 18 | 17*
O=C(NNC(=O)c1cc2ccccc2cc1O)Nc1ccccc1F | 3 | -1 | 14 | -2 | 41* | 2 | 22 | 7.2*
Cn1c(=O)c(=O)n(C)c2cc(S(=O)(=O)N3CCN(Cc4ccc5c(c4)OCO5)CC3)ccc21 | / | / | / | / | 9 | / | / | /
CCCNC(=O)C[C@H]1CC[C@H]2[C@@H](COc3ccc(NC(=O)Nc4ccc(C#N)cc4)cc3C(=O)N2C)O1 | / | / | / | / | 5 | / | / | /
COC(=O)c1c(-c2ccc(C)cc2)csc1NC(=O)C1CC=CCC1C(=O)O (stereo not drawn) | 2 | -7 | -4 | 6 | 38* | -2 | 38* | 8.5*
O=C(Nc1ccccc1)Nc1nc(-c2ccccc2)cs1 | 0 | -1 | 5 | -6 | 43* | 2 | 12 | 15*
CCCc1cc(=O)[nH]c(Nc2ccc(O)cc2)n1 | 2 | 16 | 7 | 16 | 3 | -3 | / | /
COc1cc([N+](=O)[O-])ccc1NC(=S)NNC(=O)c1ccc2c(c1)OCO2 | 9 | -2 | 12 | -4 | 64* | 3 | 57* | 16*
Cc1cc(NC(=O)c2ccc(Cl)cc2)c(C)cc1O | 4 | -1 | 7 | -6 | -2 | -2 | / | /
O=C(CN1C(=O)/C(=C\C=C\c2ccccc2)SC1=S)Nc1ccc(F)cc1 | -7 | 0 | 4 | -4 | 13 | 2 | / | /
COc1ccc(NC(=O)CN2C(=O)NC(c3ccccc3)(c3ccccc3)C2=O)cc1OC | -5 | 1 | 11 | -3 | 0 | 13 | / | /
COc1cc(NC(=O)c2ccccc2)c(C)cc1NC(=O)CSc1nnc(COc2ccccc2)n1Cc1ccco1 | / | / | / | / | 6 | / | / | /
CCOc1ccc(OCCC(=O)OCC(=O)N2CCN(S(=O)(=O)c3ccc(C)cc3)CC2)cc1 | 8 | 2 | 3 | -4 | 4 | 0 | / | /
